Source: the supplement of paper PMC7595190

How the values were obtained:
Assay in all cases: CellTox Green cytotoxicity fluorescence relative to DMSO vehicle (fold of vehicle RFU); higher = more cell death (loss of membrane integrity), active = 2 or more
[1] = system: CMK
Outline: (§1)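 CellTox Green reagent was added when MV4-11, CMK and Kasumi-1 cells were seeded at 4.0 × 10^4 cells per well, and single compounds from the Selleckchem apoptosis library were added at final 0.01, 0.1 and 1 µM in DMSO (vehicle 0.1% DMSO). Fluorescence at Ex 485 nm and Em 520 nm was read after 24, 48 and 72 h at 37 °C, 5% CO2. The reported cytotoxicity corresponds to loss of membrane integrity, given as fold of the DMSO vehicle.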

[2] = system: Kasumi-1
Outline: as §1

[3] = system: MV4-11
Outline: as §1

Measured: CellTox Green cytotoxicity fluorescence

O=C1NC(=NCc2cccs2)S/C1=C\c1ccc2ncccc2c1
inactive: [1]; 0.01 µM, 24 h 1.02 | [1]; 0.01 µM, 48 h 1.04 | [1]; 0.01 µM, 72 h 1.07 | [1]; 0.1 µM, 24 h 0.996 | [1]; 0.1 µM, 48 h 1 | [1]; 0.1 µM, 72 h 0.991 | [1]; 1 µM, 24 h 1.03 | [1]; 1 µM, 48 h 1.09 | [1]; 1 µM, 72 h 1.08 | [2]; 0.01 µM, 24 h 0.99 | [2]; 0.01 µM, 48 h 0.991 | [2]; 0.01 µM, 72 h 0.96 | [2]; 0.1 µM, 24 h 1.01 | [2]; 0.1 µM, 48 h 1.04 | [2]; 0.1 µM, 72 h 1 | [2]; 1 µM, 24 h 1.02 | [2]; 1 µM, 48 h 1.01 | [2]; 1 µM, 72 h 1.01 | [3]; 0.01 µM, 24 h 0.976 | [3]; 0.01 µM, 48 h 0.968 | [3]; 0.01 µM, 72 h 0.981 | [3]; 0.1 µM, 24 h 0.997 | [3]; 0.1 µM, 48 h 0.979 | [3]; 0.1 µM, 72 h 0.955 | [3]; 1 µM, 24 h 1.05 | [3]; 1 µM, 48 h 1.12 | [3]; 1 µM, 72 h 1.15

CN[C@@H](C)C(=O)N[C@H](C(=O)N1CCC[C@H]1C(=O)Nc1snnc1-c1ccccc1)C1CCCCC1
inactive: [1]; 0.01 µM, 24 h 0.986 | [1]; 0.01 µM, 48 h 0.984 | [1]; 0.01 µM, 72 h 0.983 | [1]; 0.1 µM, 24 h 1.01 | [1]; 0.1 µM, 48 h 1 | [1]; 0.1 µM, 72 h 1.02 | [1]; 1 µM, 24 h 1.01 | [1]; 1 µM, 48 h 1.02 | [1]; 1 µM, 72 h 0.959 | [2]; 0.01 µM, 24 h 0.983 | [2]; 0.01 µM, 48 h 0.949 | [2]; 0.01 µM, 72 h 0.94 | [2]; 0.1 µM, 24 h 1.01 | [2]; 0.1 µM, 48 h 1.03 | [2]; 0.1 µM, 72 h 1.07 | [2]; 1 µM, 24 h 0.988 | [2]; 1 µM, 48 h 1.04 | [2]; 1 µM, 72 h 1.1

COc1cccc(-n2c(=O)[nH]c3cc(Cl)n(-c4ccc(-c5cccc(OC)c5O)cc4)c3c2=O)c1
inactive: [1]; 0.01 µM, 24 h 0.99 | [1]; 0.01 µM, 48 h 0.943 | [1]; 0.01 µM, 72 h 1.27 | [1]; 0.1 µM, 24 h 0.996 | [1]; 0.1 µM, 48 h 0.985 | [1]; 0.1 µM, 72 h 0.962 | [1]; 1 µM, 24 h 0.95 | [1]; 1 µM, 48 h 0.915 | [1]; 1 µM, 72 h 0.832 | [2]; 0.01 µM, 24 h 0.97 | [2]; 0.01 µM, 48 h 0.973 | [2]; 0.01 µM, 72 h 1.13 | [2]; 0.1 µM, 24 h 0.99 | [2]; 0.1 µM, 48 h 0.989 | [2]; 0.1 µM, 72 h 0.991 | [2]; 1 µM, 24 h 0.947 | [2]; 1 µM, 48 h 0.91 | [2]; 1 µM, 72 h 0.877 | [3]; 0.01 µM, 24 h 0.975 | [3]; 0.01 µM, 48 h 0.924 | [3]; 0.1 µM, 24 h 0.975 | [3]; 0.1 µM, 48 h 0.966 | [3]; 0.1 µM, 72 h 0.959 | [3]; 1 µM, 24 h 1.01 | [3]; 1 µM, 48 h 1 | [3]; 1 µM, 72 h 1

Cn1cc(-c2ccc3c(c2)CCN3C(=O)Cc2cccc(C(F)(F)F)c2)c2c(N)ncnc21
inactive: [1]; 0.01 µM, 24 h 0.971 | [1]; 0.01 µM, 48 h 0.966 | [1]; 0.01 µM, 72 h 0.935 | [1]; 0.1 µM, 24 h 0.981 | [1]; 0.1 µM, 48 h 0.987 | [1]; 0.1 µM, 72 h 0.978 | [1]; 1 µM, 24 h 0.972 | [1]; 1 µM, 48 h 1.01 | [1]; 1 µM, 72 h 0.913 | [2]; 0.01 µM, 24 h 1.07 | [2]; 0.01 µM, 48 h 1.03 | [2]; 0.01 µM, 72 h 1.02 | [2]; 0.1 µM, 24 h 1.01 | [2]; 0.1 µM, 48 h 1.05 | [2]; 0.1 µM, 72 h 1.07 | [2]; 1 µM, 24 h 0.955 | [2]; 1 µM, 48 h 1.02 | [2]; 1 µM, 72 h 1.08 | [3]; 0.01 µM, 24 h 0.987 | [3]; 0.01 µM, 48 h 0.984 | [3]; 0.01 µM, 72 h 0.979 | [3]; 0.1 µM, 24 h 0.986 | [3]; 0.1 µM, 48 h 0.981 | [3]; 0.1 µM, 72 h 0.977 | [3]; 1 µM, 24 h 1.05 | [3]; 1 µM, 48 h 1.34 | [3]; 1 µM, 72 h 1.77

CN1CCN(Cc2ccc(Nc3ncc(Cl)c(Nc4ccccc4S(=O)(=O)N(C)C)n3)cc2)CC1
active: [1]; 1 µM, 24 h 2.06 | [1]; 1 µM, 48 h 2.42 | [3]; 0.1 µM, 72 h 2.27 | [3]; 1 µM, 48 h 2.4 | [3]; 1 µM, 72 h 2.55
inactive: [1]; 0.01 µM, 24 h 0.958 | [1]; 0.01 µM, 48 h 0.972 | [1]; 0.01 µM, 72 h 0.913 | [1]; 0.1 µM, 24 h 1.07 | [1]; 0.1 µM, 48 h 1.56 | [1]; 0.1 µM, 72 h 1.32 | [1]; 1 µM, 72 h 1.62 | [2]; 0.01 µM, 24 h 0.957 | [2]; 0.01 µM, 48 h 0.97 | [2]; 0.01 µM, 72 h 0.961 | [2]; 0.1 µM, 24 h 0.997 | [2]; 0.1 µM, 48 h 1.34 | [2]; 0.1 µM, 72 h 1.49 | [2]; 1 µM, 24 h 1.47 | [2]; 1 µM, 48 h 1.66 | [2]; 1 µM, 72 h 1.72 | [3]; 0.01 µM, 24 h 0.95 | [3]; 0.01 µM, 48 h 0.961 | [3]; 0.01 µM, 72 h 0.975 | [3]; 0.1 µM, 24 h 1.14 | [3]; 0.1 µM, 48 h 1.93 | [3]; 1 µM, 24 h 1.42

CC(C)c1ccccc1Cc1cc(C(=O)Nc2ccc(S(=O)(=O)c3ccccc3C(C)(C)C)cc2)c(O)c(O)c1O
inactive: [1]; 0.01 µM, 24 h 0.947 | [1]; 0.01 µM, 48 h 0.942 | [1]; 0.01 µM, 72 h 0.932 | [1]; 0.1 µM, 24 h 0.932 | [1]; 0.1 µM, 48 h 0.922 | [1]; 0.1 µM, 72 h 0.947 | [1]; 1 µM, 24 h 0.924 | [1]; 1 µM, 48 h 1.51 | [1]; 1 µM, 72 h 1.6 | [2]; 0.01 µM, 24 h 0.977 | [2]; 0.01 µM, 48 h 0.911 | [2]; 0.01 µM, 72 h 0.915 | [2]; 0.1 µM, 24 h 0.951 | [2]; 0.1 µM, 48 h 0.94 | [2]; 0.1 µM, 72 h 0.932 | [2]; 1 µM, 24 h 0.94 | [2]; 1 µM, 48 h 0.909 | [2]; 1 µM, 72 h 0.919

CCOC(=O)c1[nH]c2cc(Cl)ccc2c1C(C(=O)NC(C)(C)C)N(C=O)Cc1ccc(Cl)cc1 (stereo not given)
inactive: [1]; 0.01 µM, 24 h 0.996 | [1]; 0.01 µM, 48 h 0.985 | [1]; 0.01 µM, 72 h 1 | [1]; 0.1 µM, 24 h 0.958 | [1]; 0.1 µM, 48 h 0.958 | [1]; 0.1 µM, 72 h 0.962 | [1]; 1 µM, 24 h 0.96 | [1]; 1 µM, 48 h 0.971 | [1]; 1 µM, 72 h 0.87 | [2]; 0.01 µM, 24 h 1.06 | [2]; 0.01 µM, 48 h 1.01 | [2]; 0.01 µM, 72 h 1 | [2]; 0.1 µM, 24 h 0.989 | [2]; 0.1 µM, 48 h 0.982 | [2]; 0.1 µM, 72 h 1 | [2]; 1 µM, 24 h 0.977 | [2]; 1 µM, 48 h 0.971 | [2]; 1 µM, 72 h 0.97 | [3]; 0.01 µM, 24 h 0.983 | [3]; 0.01 µM, 48 h 0.965 | [3]; 0.01 µM, 72 h 0.957 | [3]; 0.1 µM, 24 h 0.989 | [3]; 0.1 µM, 48 h 0.983 | [3]; 0.1 µM, 72 h 0.985 | [3]; 1 µM, 24 h 0.954 | [3]; 1 µM, 48 h 0.993 | [3]; 1 µM, 72 h 1.02
